Experimental data taken from the supplement of paper PMC11732987, “Enantioselective OTUD7B fragment discovery through chemoproteomics screening and high-throughput optimisation” (Communications Chemistry, 2025).

Key:
Assay in all cases: log2 ratio of Biotin-Ahx-Ub-VS probe labelling (fragment/DMSO); higher = less target engagement (more negative = stronger competition), active = hit call of the paper (q ≤ 0.05, log2 ratio ≤ -1)
Settings in all cases: compound concentration: 200 uM; treatment time: 3 h
USP9X = USP9X (UniProt Q93008)
Chain of USP9X (Q93008 whole entry, the tested form may be a part): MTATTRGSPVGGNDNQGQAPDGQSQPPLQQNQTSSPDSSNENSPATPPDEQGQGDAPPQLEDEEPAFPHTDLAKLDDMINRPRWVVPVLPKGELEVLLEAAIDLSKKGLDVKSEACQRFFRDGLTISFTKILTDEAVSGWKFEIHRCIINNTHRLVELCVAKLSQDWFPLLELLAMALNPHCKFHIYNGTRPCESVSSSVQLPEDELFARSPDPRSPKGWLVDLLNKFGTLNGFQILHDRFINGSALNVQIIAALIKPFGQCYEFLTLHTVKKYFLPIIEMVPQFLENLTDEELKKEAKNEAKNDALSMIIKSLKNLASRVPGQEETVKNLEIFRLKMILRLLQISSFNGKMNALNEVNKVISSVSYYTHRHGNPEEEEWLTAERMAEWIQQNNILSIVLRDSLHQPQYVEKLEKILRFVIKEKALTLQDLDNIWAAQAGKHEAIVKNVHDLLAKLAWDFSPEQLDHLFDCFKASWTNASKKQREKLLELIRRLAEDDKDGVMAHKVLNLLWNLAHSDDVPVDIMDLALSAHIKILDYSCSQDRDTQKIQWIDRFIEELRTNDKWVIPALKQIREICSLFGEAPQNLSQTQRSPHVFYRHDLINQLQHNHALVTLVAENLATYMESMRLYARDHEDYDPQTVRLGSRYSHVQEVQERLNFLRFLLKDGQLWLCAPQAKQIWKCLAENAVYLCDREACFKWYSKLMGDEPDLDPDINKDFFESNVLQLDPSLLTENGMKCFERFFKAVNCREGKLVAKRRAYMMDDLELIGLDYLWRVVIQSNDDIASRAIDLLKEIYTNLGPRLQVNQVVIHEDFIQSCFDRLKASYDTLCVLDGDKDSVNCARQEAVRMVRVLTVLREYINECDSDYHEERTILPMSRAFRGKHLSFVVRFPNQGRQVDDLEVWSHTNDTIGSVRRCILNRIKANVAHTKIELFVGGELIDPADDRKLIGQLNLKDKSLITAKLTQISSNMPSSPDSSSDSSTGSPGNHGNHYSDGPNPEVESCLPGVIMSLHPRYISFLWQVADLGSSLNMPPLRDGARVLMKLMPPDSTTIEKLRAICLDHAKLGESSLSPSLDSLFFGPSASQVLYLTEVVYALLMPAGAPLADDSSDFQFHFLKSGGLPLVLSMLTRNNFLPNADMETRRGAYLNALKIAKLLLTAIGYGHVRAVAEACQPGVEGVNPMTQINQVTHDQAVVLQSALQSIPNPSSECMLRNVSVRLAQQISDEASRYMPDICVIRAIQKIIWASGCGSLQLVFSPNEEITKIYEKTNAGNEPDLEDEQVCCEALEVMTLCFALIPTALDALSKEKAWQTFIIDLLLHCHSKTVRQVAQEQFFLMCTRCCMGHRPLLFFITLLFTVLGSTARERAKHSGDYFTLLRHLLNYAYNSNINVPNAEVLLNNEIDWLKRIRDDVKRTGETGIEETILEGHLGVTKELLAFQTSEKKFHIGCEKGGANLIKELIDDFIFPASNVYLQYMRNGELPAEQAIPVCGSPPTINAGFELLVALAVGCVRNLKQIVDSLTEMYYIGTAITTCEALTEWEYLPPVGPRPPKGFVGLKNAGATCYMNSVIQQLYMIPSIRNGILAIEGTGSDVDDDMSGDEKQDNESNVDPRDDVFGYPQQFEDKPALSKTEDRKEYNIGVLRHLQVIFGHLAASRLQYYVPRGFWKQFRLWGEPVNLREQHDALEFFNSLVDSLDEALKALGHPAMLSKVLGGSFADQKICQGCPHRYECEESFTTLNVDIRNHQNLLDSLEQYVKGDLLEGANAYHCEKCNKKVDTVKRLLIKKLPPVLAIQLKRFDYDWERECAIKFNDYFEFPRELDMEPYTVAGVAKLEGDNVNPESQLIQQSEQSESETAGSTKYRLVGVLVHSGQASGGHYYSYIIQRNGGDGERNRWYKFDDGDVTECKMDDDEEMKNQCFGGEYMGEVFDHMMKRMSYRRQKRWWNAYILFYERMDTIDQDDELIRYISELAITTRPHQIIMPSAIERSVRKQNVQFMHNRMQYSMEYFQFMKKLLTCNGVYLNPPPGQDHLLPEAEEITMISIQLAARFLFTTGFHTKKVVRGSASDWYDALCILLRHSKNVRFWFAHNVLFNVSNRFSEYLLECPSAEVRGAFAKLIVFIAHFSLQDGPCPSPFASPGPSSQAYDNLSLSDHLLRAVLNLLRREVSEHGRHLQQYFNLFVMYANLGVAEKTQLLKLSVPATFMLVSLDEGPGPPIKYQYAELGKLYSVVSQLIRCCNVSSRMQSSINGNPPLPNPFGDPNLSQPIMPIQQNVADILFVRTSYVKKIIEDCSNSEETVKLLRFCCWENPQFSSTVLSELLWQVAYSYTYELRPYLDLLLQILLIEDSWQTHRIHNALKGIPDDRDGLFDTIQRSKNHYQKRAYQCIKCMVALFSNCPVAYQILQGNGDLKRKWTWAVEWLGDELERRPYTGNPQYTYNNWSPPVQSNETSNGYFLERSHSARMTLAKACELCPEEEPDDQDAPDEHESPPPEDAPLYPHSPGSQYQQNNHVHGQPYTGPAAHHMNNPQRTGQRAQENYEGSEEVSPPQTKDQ
Outline: (§1)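 HEK293T lysate (495 µg per sample, in Tris/CHAPS/IGEPAL buffer with protease inhibitors) was treated in triplicate with fragment at 200 µM or with DMSO for 3 h. It was then treated with Biotin-Ahx-Ub-VS (0.5 µM final) for 1 h. Labelled DUBs were NeutrAvidin-enriched, digested with LysC and trypsin, and run by diaPASEF LC-MS/MS. Spectronaut label-free quantities were global-median-normalised. Values are average log2 ratios fragment/DMSO by unpaired t-test, using proteins with ≥2 unique peptides.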

UniProt O00487 = target: UniProt O00487
Chain of UniProt O00487 (O00487 whole entry): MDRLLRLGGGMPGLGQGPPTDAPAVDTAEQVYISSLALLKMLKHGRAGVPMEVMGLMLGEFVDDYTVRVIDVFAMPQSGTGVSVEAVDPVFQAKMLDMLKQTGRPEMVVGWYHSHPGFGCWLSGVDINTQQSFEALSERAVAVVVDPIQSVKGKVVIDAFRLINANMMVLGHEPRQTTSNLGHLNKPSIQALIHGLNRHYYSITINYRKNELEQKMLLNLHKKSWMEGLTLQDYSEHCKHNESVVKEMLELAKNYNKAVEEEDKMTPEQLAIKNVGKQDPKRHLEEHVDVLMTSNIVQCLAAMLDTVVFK
Outline: as §1

UniProt O00507 = target: UniProt O00507
Outline: as §1

UniProt P51784 = target: UniProt P51784
Chain of UniProt P51784 (P51784 whole entry): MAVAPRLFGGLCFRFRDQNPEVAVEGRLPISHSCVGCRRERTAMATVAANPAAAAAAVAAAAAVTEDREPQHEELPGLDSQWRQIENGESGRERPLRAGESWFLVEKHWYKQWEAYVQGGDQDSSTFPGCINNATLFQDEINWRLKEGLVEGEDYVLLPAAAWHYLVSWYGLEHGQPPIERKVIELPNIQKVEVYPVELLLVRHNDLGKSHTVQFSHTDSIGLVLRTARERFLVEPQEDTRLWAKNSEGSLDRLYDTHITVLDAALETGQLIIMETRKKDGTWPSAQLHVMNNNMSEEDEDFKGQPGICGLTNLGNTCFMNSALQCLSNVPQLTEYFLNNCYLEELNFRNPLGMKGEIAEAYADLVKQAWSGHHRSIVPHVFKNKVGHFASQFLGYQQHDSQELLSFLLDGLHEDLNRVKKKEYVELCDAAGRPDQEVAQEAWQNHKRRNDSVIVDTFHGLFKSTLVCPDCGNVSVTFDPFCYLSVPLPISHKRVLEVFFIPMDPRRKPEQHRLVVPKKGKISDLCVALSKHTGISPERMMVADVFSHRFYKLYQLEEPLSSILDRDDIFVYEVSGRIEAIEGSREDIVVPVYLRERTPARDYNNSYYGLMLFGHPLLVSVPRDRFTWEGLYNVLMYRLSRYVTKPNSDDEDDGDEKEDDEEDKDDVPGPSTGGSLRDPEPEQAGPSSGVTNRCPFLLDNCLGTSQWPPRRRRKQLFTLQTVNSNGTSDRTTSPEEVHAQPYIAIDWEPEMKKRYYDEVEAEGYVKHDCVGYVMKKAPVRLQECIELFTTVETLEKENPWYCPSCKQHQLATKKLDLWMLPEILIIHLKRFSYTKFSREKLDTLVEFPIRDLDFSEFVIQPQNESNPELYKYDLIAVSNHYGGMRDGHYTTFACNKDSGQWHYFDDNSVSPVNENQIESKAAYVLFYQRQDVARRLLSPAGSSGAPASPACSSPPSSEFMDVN
Outline: as §1

UniProt Q5T2D3 = target: T1, UniProt Q5T2D3
T1 sequence (whole entry): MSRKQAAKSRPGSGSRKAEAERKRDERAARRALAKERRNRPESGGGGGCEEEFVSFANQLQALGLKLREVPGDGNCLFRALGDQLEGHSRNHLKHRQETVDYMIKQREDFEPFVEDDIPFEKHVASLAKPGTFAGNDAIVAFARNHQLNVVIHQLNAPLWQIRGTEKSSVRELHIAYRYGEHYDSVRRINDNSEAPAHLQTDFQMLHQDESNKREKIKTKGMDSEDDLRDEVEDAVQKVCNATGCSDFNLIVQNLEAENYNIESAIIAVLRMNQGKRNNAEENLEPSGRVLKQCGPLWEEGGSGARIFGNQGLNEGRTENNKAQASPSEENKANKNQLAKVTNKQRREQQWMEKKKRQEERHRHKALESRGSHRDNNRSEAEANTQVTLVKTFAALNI
Outline: as §1

UniProt Q8TE49 = target: T2, UniProt Q8TE49
T2 sequence (whole entry): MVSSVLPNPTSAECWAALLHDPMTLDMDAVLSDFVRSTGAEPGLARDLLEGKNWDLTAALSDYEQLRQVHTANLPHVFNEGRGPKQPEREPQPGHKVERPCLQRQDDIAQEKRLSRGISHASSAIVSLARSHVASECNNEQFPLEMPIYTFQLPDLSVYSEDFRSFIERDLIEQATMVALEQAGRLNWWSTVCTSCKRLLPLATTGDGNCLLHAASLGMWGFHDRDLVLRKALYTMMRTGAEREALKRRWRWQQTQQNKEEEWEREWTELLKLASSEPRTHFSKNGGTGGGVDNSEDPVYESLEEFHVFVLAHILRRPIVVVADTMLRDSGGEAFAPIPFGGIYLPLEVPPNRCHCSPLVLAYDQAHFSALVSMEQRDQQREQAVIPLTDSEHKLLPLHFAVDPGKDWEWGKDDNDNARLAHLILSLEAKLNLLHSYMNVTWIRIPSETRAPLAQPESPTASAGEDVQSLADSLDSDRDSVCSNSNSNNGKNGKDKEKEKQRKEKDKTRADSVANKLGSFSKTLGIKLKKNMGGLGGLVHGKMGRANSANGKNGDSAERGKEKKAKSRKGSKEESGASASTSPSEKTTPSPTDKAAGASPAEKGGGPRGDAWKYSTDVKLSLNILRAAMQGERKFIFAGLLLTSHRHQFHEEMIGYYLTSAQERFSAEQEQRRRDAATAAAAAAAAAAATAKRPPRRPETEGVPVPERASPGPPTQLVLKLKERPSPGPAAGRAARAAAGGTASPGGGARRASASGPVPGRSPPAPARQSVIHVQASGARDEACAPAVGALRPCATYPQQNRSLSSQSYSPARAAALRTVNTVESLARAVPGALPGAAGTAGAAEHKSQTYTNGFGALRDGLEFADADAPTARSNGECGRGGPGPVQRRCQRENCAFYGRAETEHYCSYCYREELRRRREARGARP
Outline: as §1

UniProt Q9P2H5 = target: T3, UniProt Q9P2H5
T3 sequence (whole entry): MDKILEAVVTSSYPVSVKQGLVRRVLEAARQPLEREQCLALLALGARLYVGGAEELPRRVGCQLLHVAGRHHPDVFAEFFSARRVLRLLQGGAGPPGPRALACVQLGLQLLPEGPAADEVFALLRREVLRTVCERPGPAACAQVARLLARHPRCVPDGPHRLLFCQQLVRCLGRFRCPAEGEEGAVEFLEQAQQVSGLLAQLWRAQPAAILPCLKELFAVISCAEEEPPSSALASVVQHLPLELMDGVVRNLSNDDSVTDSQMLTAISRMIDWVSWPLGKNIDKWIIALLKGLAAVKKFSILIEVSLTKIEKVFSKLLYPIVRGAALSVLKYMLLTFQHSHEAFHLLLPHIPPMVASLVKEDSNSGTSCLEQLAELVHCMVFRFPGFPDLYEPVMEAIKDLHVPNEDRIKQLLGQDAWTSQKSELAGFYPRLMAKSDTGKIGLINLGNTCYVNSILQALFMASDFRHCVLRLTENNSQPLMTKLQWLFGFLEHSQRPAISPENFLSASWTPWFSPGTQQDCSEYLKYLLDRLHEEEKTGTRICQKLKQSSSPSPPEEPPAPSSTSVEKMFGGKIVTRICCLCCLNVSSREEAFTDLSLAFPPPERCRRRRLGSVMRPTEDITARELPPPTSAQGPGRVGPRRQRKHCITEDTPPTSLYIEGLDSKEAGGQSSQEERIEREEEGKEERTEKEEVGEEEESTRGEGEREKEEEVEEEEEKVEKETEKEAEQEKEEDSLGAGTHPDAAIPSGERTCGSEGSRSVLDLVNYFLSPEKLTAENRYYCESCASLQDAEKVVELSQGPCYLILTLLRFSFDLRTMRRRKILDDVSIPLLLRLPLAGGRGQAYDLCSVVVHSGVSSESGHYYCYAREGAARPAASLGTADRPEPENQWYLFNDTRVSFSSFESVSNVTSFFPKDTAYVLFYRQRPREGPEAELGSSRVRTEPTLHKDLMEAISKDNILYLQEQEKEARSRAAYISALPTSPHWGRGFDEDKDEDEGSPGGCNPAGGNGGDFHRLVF
Outline: as §1

UniProt Q9UGI0 = target: T4, UniProt Q9UGI0
T4 sequence (whole entry): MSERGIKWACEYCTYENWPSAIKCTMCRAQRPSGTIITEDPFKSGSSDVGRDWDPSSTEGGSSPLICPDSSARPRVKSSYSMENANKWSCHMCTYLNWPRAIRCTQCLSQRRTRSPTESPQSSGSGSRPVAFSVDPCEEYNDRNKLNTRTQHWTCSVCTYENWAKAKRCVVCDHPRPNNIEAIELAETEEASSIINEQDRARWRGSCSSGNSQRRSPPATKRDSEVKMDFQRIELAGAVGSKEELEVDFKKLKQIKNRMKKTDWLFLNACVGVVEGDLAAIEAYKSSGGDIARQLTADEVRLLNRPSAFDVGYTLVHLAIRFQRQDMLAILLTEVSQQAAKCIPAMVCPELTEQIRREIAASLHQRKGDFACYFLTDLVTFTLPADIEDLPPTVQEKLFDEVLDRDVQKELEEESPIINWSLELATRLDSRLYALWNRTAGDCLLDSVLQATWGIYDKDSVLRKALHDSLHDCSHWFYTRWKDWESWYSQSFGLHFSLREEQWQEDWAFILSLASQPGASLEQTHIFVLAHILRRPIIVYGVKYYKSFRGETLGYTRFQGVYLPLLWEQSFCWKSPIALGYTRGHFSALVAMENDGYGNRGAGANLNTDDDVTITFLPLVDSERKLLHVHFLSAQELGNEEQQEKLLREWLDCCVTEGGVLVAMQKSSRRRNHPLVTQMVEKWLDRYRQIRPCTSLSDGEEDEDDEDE
Outline: as §1

YOD1 = target: T5, YOD1 (UniProt Q5VVQ6)
T5 sequence (whole entry): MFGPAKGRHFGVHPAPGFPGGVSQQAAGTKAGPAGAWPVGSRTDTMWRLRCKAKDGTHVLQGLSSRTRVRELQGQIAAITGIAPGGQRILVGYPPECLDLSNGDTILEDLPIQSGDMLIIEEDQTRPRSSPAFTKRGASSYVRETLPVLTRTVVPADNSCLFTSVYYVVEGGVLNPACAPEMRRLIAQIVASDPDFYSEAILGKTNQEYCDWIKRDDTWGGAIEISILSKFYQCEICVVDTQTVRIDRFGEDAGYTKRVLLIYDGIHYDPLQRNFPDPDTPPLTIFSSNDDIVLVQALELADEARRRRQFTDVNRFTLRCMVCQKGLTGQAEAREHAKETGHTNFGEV
Outline: as §1

Measured: log2 ratio of Biotin-Ahx-Ub-VS probe labelling

NC(=O)C(Cc1ccccc1)NC(=O)CCl (centres undefined)
inactive: USP9X -0.099 | UniProt O00487 -0.162 | UniProt O00507 0.191 | UniProt P51784 -0.0194 | UniProt Q5T2D3 -0.105 | UniProt Q8TE49 -0.102 | UniProt Q9P2H5 -0.193 | UniProt Q9UGI0 -0.398 | YOD1 0.0228
